# Assay results reported in article PMC4336329 (PLoS ONE, 2015).
# Hit rate of the full screen: of about 310,000 compounds, about 14,000 (4.5%) showed an effect of 50% or more. Effects have a minus sign here. Shown is part of a subset that was picked to be rich in strong results.
# Target: human ether-à-go-go-related gene (hERG) potassium channel (human, UniProt Q12809)
# Test: primary screen, population patch clamp on CHO cells stably expressing hERG; higher = less effect of the substance
# 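Note: peak tail current of the secondary pulse compared with the same well before compound.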
# human ether-à-go-go-related gene (hERG) potassium channel, sequence (Q12809 whole entry, looked up): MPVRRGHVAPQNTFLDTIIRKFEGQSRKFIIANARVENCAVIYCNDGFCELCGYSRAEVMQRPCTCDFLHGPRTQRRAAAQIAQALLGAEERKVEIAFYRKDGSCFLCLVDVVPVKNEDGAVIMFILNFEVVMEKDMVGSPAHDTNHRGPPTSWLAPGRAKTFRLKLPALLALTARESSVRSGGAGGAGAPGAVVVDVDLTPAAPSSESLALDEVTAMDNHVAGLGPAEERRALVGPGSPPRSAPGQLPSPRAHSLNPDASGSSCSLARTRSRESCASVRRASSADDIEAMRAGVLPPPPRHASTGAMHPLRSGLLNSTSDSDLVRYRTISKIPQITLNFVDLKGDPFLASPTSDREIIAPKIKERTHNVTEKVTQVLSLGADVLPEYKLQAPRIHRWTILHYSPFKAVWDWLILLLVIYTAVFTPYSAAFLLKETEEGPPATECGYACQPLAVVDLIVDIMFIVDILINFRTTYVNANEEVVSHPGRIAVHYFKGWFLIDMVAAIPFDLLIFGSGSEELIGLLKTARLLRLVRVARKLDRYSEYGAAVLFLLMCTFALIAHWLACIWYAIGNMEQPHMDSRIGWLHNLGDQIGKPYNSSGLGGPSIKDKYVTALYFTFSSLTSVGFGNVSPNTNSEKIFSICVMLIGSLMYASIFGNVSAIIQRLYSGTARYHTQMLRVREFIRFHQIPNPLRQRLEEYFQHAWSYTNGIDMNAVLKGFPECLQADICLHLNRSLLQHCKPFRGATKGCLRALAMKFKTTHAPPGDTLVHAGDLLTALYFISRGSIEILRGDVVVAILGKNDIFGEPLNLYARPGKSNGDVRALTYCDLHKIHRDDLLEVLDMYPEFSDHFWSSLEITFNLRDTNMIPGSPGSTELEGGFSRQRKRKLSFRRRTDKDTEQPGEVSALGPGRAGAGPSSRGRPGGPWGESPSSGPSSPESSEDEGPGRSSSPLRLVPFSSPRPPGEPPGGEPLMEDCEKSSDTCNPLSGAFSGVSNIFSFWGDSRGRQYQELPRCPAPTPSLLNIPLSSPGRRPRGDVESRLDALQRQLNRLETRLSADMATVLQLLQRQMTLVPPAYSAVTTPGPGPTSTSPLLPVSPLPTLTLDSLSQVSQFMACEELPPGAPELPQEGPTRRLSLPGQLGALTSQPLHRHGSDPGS
row,Compound,"hERG current change (%, negative = inhibition) at 10uM"
1,COc1cc(C(=O)N2CCN(c3ccccc3OC)CC2)c([N+](=O)[O-])cc1OC,18.5%
2,O=C(COc1ccc2cc(Br)ccc2c1)N1CCCC1,-50.1%
3,Cc1ccc(S(=O)(=O)Cc2ccc(C(=O)N3CCN(c4cc(C)ccc4C)CC3)o2)cc1,-18.7%
4,O=C(NCCc1cccc(Cl)c1)C1CCC(=O)N(Cc2ccc(Cl)cc2)C1 (centres unmarked),-52.3%
5,O=C(CCN1CCN(c2ccccc2)CC1)c1ccc(Br)cc1,-55.1%
6,O=C(Nc1ccccc1Sc1ccccc1)c1ccc(F)cc1,-7.65%
7,CN(C)CCCOC(=O)c1ccccc1Cl.Cl,-0.792%
8,COc1cc(/C=N\NC(=O)CNC(=O)C2COc3ccccc3O2)ccc1O (centres unmarked),-26.8%
9,CC(Oc1ccccc1F)C(=O)NC1CCS(=O)(=O)C1 (centres unmarked),11%
10,COc1ccc(CNC(=O)c2cccc(-c3ccc(C)c4ccccc34)n2)cc1,-24%
11,COc1cccc(NC(=O)CN(C)C(=O)CC(NC(=O)c2ccccc2Cl)c2ccccc2)c1 (centres unmarked),-49.7%
12,Cl.Fc1ccc2c(c1)nnn2C1CCN(Cc2nnnn2C2CCCCC2)CC1,-38.1%
13,CCC(C)NC(=O)c1ccccc1NC(=O)/C(=C/c1ccc(OC)cc1)c1ccccc1 (centres unmarked),3.99%
14,CC1=CC2=NC(=O)CC(C)(C(=O)N(CC(=O)NC3CCCC3)c3cc(C)cc(C)c3)N2C=C1 (centres unmarked),17.9%
15,O=C(CSCc1ccc(Cl)cc1)N1CCN(Cc2ccc3c(c2)OCO3)CC1,-48.2%
16,O=C(NCCCNc1ccc([N+](=O)[O-])cc1Cl)c1ccccc1F,-4.03%
17,CCOC(=O)c1oc2ccccc2c1CN1CCN(c2ccccc2)CC1.Cl,-26.6%
18,COc1ccc2[nH]cc(C(=O)CN(C)C)c2c1,9.06%
19,CCOc1ccc(NC(=O)N2CCCC2C(=O)NCC2CCCO2)cc1 (centres unmarked),18.5%
20,Brc1csc(C=Nc2ccc3c(c2)OCCOCCOCCOCCO3)c1,-73.5%
21,O=c1cc(CN2CCN(S(=O)(=O)c3ccccc3)CC2)nc2ccc(Cl)cn12,-56%
22,COc1cc(C(=O)NCCCNc2ccc([N+](=O)[O-])cc2)cc(OC)c1OC,-57.6%
23,O=C(OCc1ccc([N+](=O)[O-])cc1)C1CCN(S(=O)(=O)c2ccccc2)CC1,-37.3%

row,Compound,"hERG current change (%, negative = inhibition) at 10uM"
1,CCOC(=O)N1CCN(c2cc(C)c(C(C)=O)cc2F)CC1,2.71%
2,NC(=O)C1(N2CCCCC2)CCN(C(=O)c2cccn3c(=O)c4cc(Cl)ccc4nc23)CC1,-30.1%
3,CCOC(=O)C1CCN(S(=O)(=O)c2cccc(-c3cn4cccc(C)c4n3)c2)CC1,-21.3%
4,Cn1c(=O)c2c(nc(SCC(=O)NCc3ccc4c(c3)OCO4)n2Cc2ccc(Cl)cc2)n(C)c1=O,-50.6%
5,Cc1nnc(N2CCC(C(=O)N3CCCCC3)CC2)c2nn(-c3ccc(Cl)cc3)c(C)c12,-73.9%
6,Cc1cccc(CN2CCc3c([nH]c4ccccc34)C2CC(C)C)n1 (centres unmarked),-3.98%
7,Cc1cc([N+](=O)[O-])nn1CCCC(=O)NCc1ccccc1,-5.8%
8,Cc1ccc(C)c(S(=O)(=O)N/N=C/c2ccc(N(C)C)cc2)c1,16.1%
9,COC(=O)c1cccc(-c2ccc(/C=N/N3C(=O)C4C5C=CC(C6CC56)C4C3=O)o2)c1 (centres unmarked),-8.32%
10,O=C(C1CCOCC1)N1CCC(CO)(CCc2ccccc2)CC1,5.29%
11,CCOc1ccc(S(=O)(=O)N2CCCCCC2)cc1,-8.37%
12,CC(=O)Nc1ccc(CN2CCCCCCC2)cc1,-4.11%
13,CC(C)(CN1CCCC1)NS(=O)(=O)c1ccccc1.Cl,24.7%
14,CSc1nc2c(c(=O)[nH]1)C(c1ccccc1Cl)CC(=O)N2 (centres unmarked),12.8%
15,Cc1ccc(S(=O)(=O)N2CCOCC2)cc1C(=O)N(Cc1nnc(-c2ccccc2Cl)o1)C1CC1,-33.9%
16,CCCOc1ccc(C(C)=O)cc1CC(C(N)=O)C(N)=O,14.9%
17,CSc1nc2sc3c(c2c(=O)n1C)CCCC3,-13.5%
18,Brc1cccc(C=Nc2cccc3ncccc23)c1,7.37%
19,CC(O)CN(Cc1ccc(Cl)cc1)CC(C)O (centres unmarked),7.61%
20,COc1ccc(-c2nc3nc(C)cc(=O)n3[nH]2)cc1,17.9%
21,Cc1cccc(C)c1NC(=O)COC(=O)c1cccnc1,4.43%
22,Cc1cccc(C(=O)Nc2ccc(C(=O)/C=C/c3cccs3)cc2)c1,7.48%
23,N#CC1=C(N)SC(N)=C(C#N)C1CCc1ccccc1,26.4%

row,Compound,"hERG current change (%, negative = inhibition) at 10uM"
1,C=CCn1c(SCC(=O)NCC2CCCO2)nc2scc(-c3ccccc3)c2c1=O (centres unmarked),-15.1%
2,CC(=O)c1cn(-c2ccc(Cl)cc2)c(=O)n(Cc2ccc(F)cc2)c1=O,1.04%
3,Cc1cc(C)nc(SCc2ccc([N+](=O)[O-])cc2)n1,-17%
4,CCOc1ccc(NC(=O)CSc2nc(=O)n(CCCN3CCOCC3)c3c2CCC3)cc1,-24.1%
5,Cc1ccc2nc(N3CCN(c4ccccc4F)CC3)c(C=O)c(=O)n2c1,-70.1%
6,C#CCOCOCC#CCN(CC)CC,3.26%
7,Cc1ccc(-c2csc(N(Cc3ccco3)C(=O)c3cccs3)n2)cc1,11.6%
8,CC(CCc1ccccc1)NCC(O)c1ccc(O)c(C(N)=O)c1.Cl (centres unmarked),-30.6%
9,CCN1CCN(C(c2cccs2)C(C)NC(=O)c2cccc(OC)c2)CC1 (centres unmarked),-4.05%
10,O=c1[nH]cnc2cc(-c3ccc(Br)cc3)sc12,12.3%
11,CCOC(=O)N1CCN(c2c(NCc3ccccc3OC)c(=O)c2=O)CC1,0.238%
12,COC(=O)CSc1nnc(-c2ccoc2C)n1-c1ccc(OC)cc1,-18.3%
13,C=CCn1cc(/C=N\NC(=O)c2cc3c(ccc4ccccc43)o2)c2ccccc21,-4.85%
14,CNc1c([N+](=O)[O-])cnn1-c1cccc(Cl)n1,14.4%
15,Cl.OC(Cc1ccccc1)(c1ccccc1)C1CN2CCC1CC2 (centres unmarked),-49.7%
16,O=C(c1nn(Cc2ccccc2)c(=O)c2ccccc12)N1CCN(c2ccccn2)CC1,-66.3%
17,O=C1CC(=C(c2ccccc2)c2ccccc2)C(=O)N1CCCCN1CCN(c2ccccc2)CC1,-63.3%
18,Cc1ccc(Nc2nc(Oc3ccc(OCc4ccccc4)nn3)nc(N3CCOCC3)n2)cc1,3.53%
19,C/C(=N\NC(=O)c1ccc(Cl)c(Cl)c1)c1cccc(NC(=O)C(C)C)c1,1.91%
20,N#C/C(=C/c1cccc(O)c1)C(=O)NCc1ccc(Cl)cc1,31%
21,COC(=O)c1ccc(C(c2c(N)n(CC(C)C)c(=O)[nH]c2=O)N2CCN(c3ccccc3)CC2)cc1 (centres unmarked),-8.97%
22,COC(=O)c1ccc(N2CCOCC2)c(NC(=O)c2cccs2)c1,-5.27%
23,O=C(NCC(c1ccco1)N1CCc2ccccc21)c1ccc([N+](=O)[O-])cc1 (centres unmarked),-18.3%

row,Compound,"hERG current change (%, negative = inhibition) at 10uM"
1,CN(c1ccccc1)S(=O)(=O)c1cccc(NC(=O)COC(=O)C2CCCCC2)c1,13.7%
2,FC(F)(F)c1cccc(-c2cc(C3CCNCC3)[nH]n2)c1,-44.3%
3,CS(=O)(=O)CCC(C(=O)n1nnc2ccccc21)N1C(=O)c2ccccc2C1=O (centres unmarked),-3.22%
4,O=C(CCCc1ccccc1)NCCS(=O)(=O)N1CCN(c2ccc(F)cc2)CC1,-39.3%
5,CC(Nc1ncnc2ccccc12)c1ccccc1 (centres unmarked),5.95%
6,CCOc1ccc(S(=O)(=O)N2CCOCC2)cc1NC(=O)CSCc1c(C)noc1C,-17.3%
7,NC(=O)c1ccc(NC(=O)COC(=O)C(Cc2ccccc2)NC(=O)c2ccccc2)cc1 (centres unmarked),-53%
8,O=C(NN=C1CCCCCCCCCCC1)c1cccnc1,19.8%
9,CCCN(CCC)CCNC(=O)C1CCN(Cc2nc(-c3ccc(Cl)cc3)oc2C)CC1,-60.6%
10,CC(C)(C)[C@]1(O)CCN2C[C@H]3c4ccccc4CCc4cccc(c43)[C@@H]2C1.Cl,-78.3%
11,CSc1nsc(SC)c1NC(=O)N1CCCC1,-13.1%
12,Fc1ccccc1-c1nnc2c3ccccc3nc(N3CCOCC3)n12,-9.92%
13,Cc1cccn2c(=O)c3cc(C(=O)NCCc4ccccc4)c(=N)n(CC4CCCO4)c3nc12 (centres unmarked),-82.3%
14,COCCNc1ccc(S(=O)(=O)N2CCCC2)cn1,13.2%
15,Cc1ccccc1OCC(O)CN1CCN(CC(O)COc2ccccc2C)CC1 (centres unmarked),-81.6%
16,Cc1ccc(NC(=O)CN2CCCCC2)c2c1CC(C)(C)O2,1.17%
17,CS(=O)(=O)N(CC(=O)NC1CCCCCC1)Cc1ccccc1,-1.26%
18,COCCCn1c(SCC(=O)Nc2ccccc2)nnc1-c1ccncc1,-6.82%
19,O=S1(=O)N=C(N(CCO)/N=C/c2ccc(Cl)cc2)c2ccccc21,4.3%
20,Cc1ccc(-c2nc(CN3CCCCC3CCN3CCCC3=O)c(C)o2)o1 (centres unmarked),-51.5%
